NPC1 prom act: NPC1 promoter activation; Huh7 NPC1 promoter luciferase reporter, 24 h; Potency, µM (highest dose often 9.22 µM), inactives show at the top dose activation, most hits filed as activators; 320,000 tested, 2.4% active; AID 485313; further: % of control where 0% means no effect; nearly all actives have a fitted effect of over 60% in size
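Stably transfected Huh7 (NPC1 promoter→luciferase), 1500 cells/well in Opti-MEM + 10% FBS, 2 h settle, then compound 24 h at 37 °C. Luminescence after 10 min with Amplite reagent.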
Rab9 prom act: activators of Rab9 promoter; Huh7 Rab9 promoter-luciferase reporter, luminescence, 24 h; Potency, µM (series often up to 9.22 µM), without a hit: top-dose activation, negative = inhibition, hits mostly activators; 320,000 tested, 2.8% active; AID 485297; further: % of control where 0% means no effect; nearly all actives have a fitted effect of over 60% in size
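Rab9 promoter-driven luciferase in stably transfected Huh7 cells; 1500 cells/well rested 2 h, exposed to compound in DMSO for 24 h at 37 °C, 5% CO2. Luminescence read 10 min after adding luciferase reagent at ambient temperature.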
ELG1 genotoxic: induces genotoxicity in HEK293T cells with luciferase-tagged ELG1; HEK293T ELG1-luciferase reporter, luminescence, 16 h; Potency, µM (titrated, usually from 46 µM), inactives show at the highest dose activity change, positive = activation, actives largely listed as activators; 330,000 tested, 1.3% active; further: % of control where 0% means no effect; nearly all actives have a fitted effect of over 60% in size
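After overnight (16 hr) compound treatment at 37 °C, ELG1-luciferase HEK293T cells were lysed with ONE-Glo; luminescence quantified 30 min later at room temperature.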
ELG1 DNA repair: inhibitors of ELG1-dependent DNA repair in HEK293T cells | HEK293T ELG1-luciferase reporter, luminescence, 16 h; DNA damage induced by 5-fluorouridine | Potency, µM (titrated, usually from 46.1 µM), inactives show at the top dose activity change, negative = inhibition, usual class: inhibitors | 330,000 tested, 2.3% active | AID 504467; further: on the % scale 0 is the no-effect control and ±100 the full control effect; nearly all actives have a fitted effect of over 55% in size
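Reporter activity after DNA damage by 5-fluorouridine is monitored. Compound-treated cells incubate 16 hr at 37 °C, then ONE-Glo is added for 30 min before luminescence reading.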
SMN2 splice enh: increases expression of the SMN2 splice variant. HEK293 SMN2-luciferase splicing reporter, luminescence, 30-36 h. 210,000 tested, 2.8% active. Potency, µM (doses to about 46.1 µM), for the others: top-dose activity change, positive = activation, most hits filed as activators; further: % of control where 0% means no effect; nearly all actives have a fitted effect of over 55% in size
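qHTS luciferase splicing reporter: luminescence rises when SMN2 exon 7 is included in transfected HEK293 cells. Compound exposure lasted 30-36 h at 37C, with 4.5 mM final sodium butyrate as control, followed by a ONE-Glo read.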
FLuc counter: firefly luciferase modulation, counter-screen for miR-21 project; Potency, µM (highest dose often 57.5 µM), inactives show top-dose activity change, negative = inhibition, most hits filed as inhibitors; purified FLuc, Km substrates, luminescence inhibition; 360,000 tested, 6.9% active; P08659;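 further: plate controls were vehicle for no effect and reference inhibitor for full effect; nearly all actives have a fitted effect of over 55% in size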
Target sequence (P08659 whole entry, looked up): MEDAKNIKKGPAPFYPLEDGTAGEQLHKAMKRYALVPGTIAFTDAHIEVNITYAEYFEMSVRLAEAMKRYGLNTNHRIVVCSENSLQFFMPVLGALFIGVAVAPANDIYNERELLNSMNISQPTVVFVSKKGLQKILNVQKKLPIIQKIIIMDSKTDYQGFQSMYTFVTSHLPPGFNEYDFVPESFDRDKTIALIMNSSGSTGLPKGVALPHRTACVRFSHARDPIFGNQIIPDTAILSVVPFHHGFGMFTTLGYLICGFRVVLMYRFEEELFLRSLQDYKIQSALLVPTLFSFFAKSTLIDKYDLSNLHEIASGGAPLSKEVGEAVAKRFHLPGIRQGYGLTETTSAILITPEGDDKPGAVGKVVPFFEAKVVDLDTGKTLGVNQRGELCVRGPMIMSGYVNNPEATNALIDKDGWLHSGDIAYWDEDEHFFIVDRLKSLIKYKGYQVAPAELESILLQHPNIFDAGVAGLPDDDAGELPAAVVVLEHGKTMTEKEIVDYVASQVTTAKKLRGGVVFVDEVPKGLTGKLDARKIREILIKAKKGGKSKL
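Biochemical qHTS of compounds, final roughly 60 µM downward over six points, against 10 nM purified firefly luciferase using Km concentrations of substrates (10 uM D-luciferin, 10 uM ATP) in Tris acetate pH 7.5 buffer; luminescence output.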
An asterisk follows results filed as active; ? = inconclusive; . = no result shown. A selection: hits, their analogues and other compounds. The true share with any hit is near 9.2%. The call rests on the fitted dose curve; in most records, active means well fitted curve in the direction sought with a large enough effect; inconclusive means small, poorly fitted or top-dose-only effect, or another doubt; inactive means no such curve, though single readings can be large; an effect the other way counts as inactive or inconclusive. Potency means the concentration at half of the fitted maximal effect.

SMILES | NPC1 prom act | Rab9 prom act | ELG1 genotoxic | ELG1 DNA repair | SMN2 splice enh | FLuc counter
COc1ccc(OC)c(NC(=O)c2ccc(-c3nc(CSc4ccccc4)c(C)o3)cc2)c1 | . | . | . | . | . | -2%
O=C(c1ccc(CN2CCOCC2)cc1)N1CCN(c2cccc(Cl)c2)CC1 | -1% | -8% | -3% | -3% | -30% | -2%
Cc1ccc(Cn2c(C)c(CNCCCc3ccccc3)c(C(=O)O)c2C)cc1 | . | . | . | . | 0% | -1%
Cc1ccc(CNS(=O)(=O)c2cn(C)c(=O)n(C)c2=O)cc1 | -2% | 6% | 5% | 0% | . | 1%
Cc1cccc(S(=O)(=O)Nc2ccc(-c3nc4ccc(C)cc4s3)cc2)c1 | 2.8µM* | 2.8µM* | ? | ? | 11µM* | 3µM*
CC(C)c1cc(C(=O)NC2CCCCC2)no1 | ? | ? | ? | ? | 11µM* | 17µM*
C/C(Cn1nnc2ccccc21)=N\NC(=O)c1ccc(Br)cc1 | -2% | 3% | -2% | 15% | -9% | 5%
O=C(COc1ccccc1)NS(=O)(=O)c1ccc(Cl)cc1 | 16% | 5% | 10% | 2% | . | 17µM*
CC(C)(C)c1cc(Cl)c(O)c(NC(=S)NC(=O)c2cccnc2)c1 | -10% | -2% | -5% | 9.2µM* | -78% | ?
NS(=O)(=O)c1ccc(NC(=O)c2ccc(OCC3CCCO3)cc2)cc1 (stereo unspecified) | . | . | -3% | -19% | . | .
Cc1ccc(NC(=O)CNC(=O)Cc2cccc3ccccc23)nc1 | 1% | 0% | -4% | 23% | . | -5%
O=C1c2ccccc2C(=O)N1CC(O)COc1ccccc1Cl (stereo unspecified) | 18% | ? | 5% | ? | . | 11µM*
O=C(CN1C(=O)S/C(=C\C=C\c2ccccc2)C1=O)N1CCOCC1 | 19% | 26% | 13% | ? | . | 4.8µM*
O=C(/C=C/c1ccc2c(c1)OCO2)NC1CCCC1 | 4% | 0% | 15% | ? | . | 15µM*
CCOC(=O)c1[nH]c2ccc(F)cc2c1NC(=O)CN1CCN(C/C=C/c2ccccc2)CC1 | -7% | -2% | -9% | ? | -24% | 0%
COc1ccccc1N1CC(C(=O)Nc2ccc(C)c(S(=O)(=O)N3CCOCC3)c2)CC1=O (stereo unspecified) | . | . | -1% | -12% | . | .
O=C(CCCN1C(=O)c2cccc3cccc(c23)C1=O)N1CCN(c2ccccc2O)CC1 | 4% | -3% | -10% | 10µM* | -8% | 2%
CC(=O)c1cc2c(cc1NC(=O)c1ccc(C)cc1)OCCO2 | 0% | 2% | 14% | 7% | . | 5.4µM*
O=C1CCn2nc(-c3ccc(Cl)cc3)cc2N1 | ? | ? | ? | ? | 13µM* | 19µM*
COCCCNc1nc(-c2ccc(Cl)cc2)nc2ccccc12 | 4% | 8% | -14% | ? | . | -7%
COc1cc(C(=O)Nc2sc(C)c(C)c2C(=O)O)cc(OC)c1OC | 3% | -1% | 1% | 10% | . | ?
CCc1cc2c(=O)c(-c3nc4ccccc4[nH]3)coc2c(CN2CCCCC2)c1O | 7% | 2% | -4% | ? | . | ?
Cc1ccc(S(=O)(=O)N/N=C/c2cccn2-c2ccc(Cl)cc2)cc1 | ? | ? | 11% | ? | -20% | 0.54µM*
CC1=NN(c2ccccc2)C(=O)/C1=C\c1cc(C)n(C)c1C | 14% | 4% | -7% | ? | . | 7.6µM*
O=C(CNC(=S)NC(=O)c1ccccc1)c1ccccc1 | 15% | 6% | 16% | ? | ? | 17µM*
SMILES | NPC1 prom act | Rab9 prom act | ELG1 genotoxic | ELG1 DNA repair | SMN2 splice enh | FLuc counter
COc1ccc(-c2ncc3ccccn23)cc1 | 5% | ? | 11% | ? | ? | ?
CCOC(=O)[C@@H]1[C@H]2COc3cc(OC)ccc3[C@@H]2N2C(=O)N(c3ccc(F)cc3)C(=O)[C@]12C | -2% | 0% | 0% | 1% | . | 1%
COc1ccccc1CNC(=O)c1ccc(Cn2c(SCc3ccccc3)nc3cccnc32)cc1 | . | . | . | . | . | 4.8µM*
COC(=O)c1ccc(-c2ccc(/C=N/N3C(=O)C4C5C=CC(CC5)C4C3=O)o2)cc1 (stereo unspecified) | 3.2µM* | 3.2µM* | -7% | ? | 5µM* | 24µM*
COCC1CCN(C(=O)c2cc(COc3ccc(C)c(C)c3)on2)C1 (stereo unspecified) | -2% | -1% | 3% | 3% | . | -2%
COc1ccc(/C=N/NC(=O)c2cc(C34CC5CC(CC(C5)C3)C4)[nH]n2)cc1O | 3% | -2% | ? | ? | -2% | 15µM*
Cc1nn(C)cc1/C=C/C(=O)c1cccs1 | ? | ? | 18µM* | ? | ? | 5.4µM*
CCn1c(=O)c2sccc2n(Cc2ccccc2)c1=O | 0% | -2% | -2% | -12% | . | 4%
COc1cc(-c2noc(-c3cc(C(C)C)[nH]n3)n2)cc(OC)c1OC | . | . | . | . | . | -2%
Cc1cc(C)c(NC(=O)C(C)n2nnc3sc4c(c3c2=O)CCCC4)c(C)c1 (stereo unspecified) | . | . | . | . | 10% | -5%
COc1ccc(OCC(O)CN2CCC(CN3C(=O)c4cccc5cccc(c45)C3=O)CC2)cc1 (stereo unspecified) | 2% | -1% | -1% | 8% | -6% | 1%
CCCCC(=O)N(Cc1ccc(-c2ccccc2-c2nn[nH]n2)cc1)[C@H](C(=O)O)C(C)C | 1% | -1% | . | . | . | ?
CC(=O)Nc1cc(NC(C)=O)cc(C(=O)OCC(=O)N(c2ccccc2)C2CCS(=O)(=O)C2)c1 (stereo unspecified) | -1% | 0% | 0% | 10% | . | 0%
COc1ccc(CCc2nnc(CCC(=O)NCc3cc(C(C)C)no3)o2)cc1 | 27% | ? | ? | ? | ? | 17µM*
Cc1ccc2nc(SCC3CCCCO3)[nH]c2c1 (stereo unspecified) | 0.4µM* | 0.11µM* | ? | ? | . | 1.2µM*
COc1ccc2c(c1)c(C(C)=O)c(C)n2-c1ccccc1 | -1% | 1% | -15% | ? | 8% | 4%
Nc1nc(NC(=O)c2cccs2)nn1-c1ccccc1 | 2.8µM* | 2.5µM* | ? | ? | 11µM* | 17µM*

From PubChem
